The nature of test [1]: Tanguay_ZF_120hpf_NC_legacy: (Legacy) Oregon State University Tanguay Lab 120 Hour Post-fertilization zebrafish Assay for Notochord and Tail Malformation (AID 2283656). The method in brief:
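Binary scoring of notochord distortion by brightfield microscopy; embryos dying were not scored. Wild-type Tropical 5D embryos, chorion removed, exposed singly and statically from 6 to 120 hpf, 28C, sealed, 0.64% DMSO.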

Read-out in test [2]: Broad substrate specificity ATP-binding cassette transporter ABCG2 (Homo sapiens) (UniProt Q9UNQ0)
Briefly: CLD_ABCG2_6hr: CellzDirect (CLD) Gene Expression Assay for ABC Transporter (ABCG2) at 6 hours (AID 2283660). The method in brief: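 ABCG2 mRNA induction measured by qNPA chemiluminescence in human primary hepatocyte cultures, 6 h post-dose. Chemicals tested at several concentrations against a 0.2% DMSO vehicle; positive-direction fit relative to DMSO.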

Read-out in test [3]: xenobiotic metabolism (CYP1A1), CYP1A1 (gene 1543)
Briefly: CLD_CYP1A1_6hr: CellzDirect (CLD) Gene Expression Assay for xenobiotic metabolism (CYP1A1) at 6 hours (AID 2283661). The method, boiled down:
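Read-out 6 h post-dose: qNPA chemiluminescent quantitation of transcript induction against 0.2% DMSO. Cells were cultured primary human hepatocytes from two separate donor preparations; phase-contrast morphology annotated apparent cytotoxicity.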

Read-out in test [4]: organic anion transporter (SLCO1B1), SLCO1B1 (gene 10599)
Put plainly: CLD_SLCO1B1_6hr: CellzDirect (CLD) Gene Expression Assay for organic anion transporter (SLCO1B1) at 6 hours (AID 2283668).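 Further: active means mRNA induction above DMSO baseline.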 The method, boiled down:
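SLCO1B1 mRNA induction measured 6 h after dosing by quantitative nuclease protection with chemiluminescent read-out, in human primary hepatocyte cultures given chemicals at several concentrations (vehicle 0.2% DMSO). Increase over DMSO baseline fitted; morphology-based cytotoxicity annotated yes/no.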

Read-out in test [5]: sulfotransferase (SULT2A), SULT2A1 (gene 6822)
Put plainly: CLD_SULT2A_6hr: CellzDirect (CLD) Gene Expression Assay for sulfotransferase (SULT2A) at 6 hours (AID 2283669).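 Further: hits raise transcript level above the DMSO vehicle baseline.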 The method in brief:
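Measured 6 h after dosing, SULT2A1 mRNA in human hepatocyte lysates was quantified by S1 nuclease protection with chemiluminescent detection. Increases fitted against 0.2% DMSO vehicle baseline; phase-contrast cytotoxicity recorded yes/no.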

Test [6] can be described thus: CLD_ACTIN_24hr: CellzDirect (CLD) Gene Expression Assay for Baseline Control (Actin) at 24 hours (AID 2283670). The method, boiled down: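 This 24 h qNPA (S1 nuclease protection, chemiluminescence) actin transcript readout in cultured human liver primary cells serves as baseline control. Signal is fitted upward relative to 0.2% DMSO; chemicals tested at multiple concentrations across two donor preparations.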

Read-out in test [7]: glucuronosyltransferase (UGT1A1), UGT1A1 (gene 54658)
Briefly: CLD_UGT1A1_6hr: CellzDirect (CLD) Gene Expression Assay for glucuronosyltransferase (UGT1A1) at 6 hours (AID 2283672). The method in brief: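 UGT1A1 mRNA induction, read by quantitative nuclease protection assay, 6 h after dosing primary human hepatocytes (two donors, 0.2% DMSO vehicle). Gain of signal fitted relative to vehicle.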

Test [8] has as its system Thyroperoxidase (TPO), gene 54314. Put plainly: CCTE_Simmons_AUR_rTPO: CCTE's Amplex UltraRed Assay for Thyroperoxidase (TPO) Inhibition, Simmons Lab (AID 2283662).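 On AC50: potency for loss of signal meaning inhibition of peroxidase activity.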 The method in brief: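 Rat thyroid microsomes (5 ug protein) with 25 uM Amplex UltraRed and 300 uM H2O2 in 200 mM phosphate buffer, 30 min at 37C in dark; fluorescence 544/590 nm. Eight concentrations, 5 nM–87.5 uM final, 0.5% DMSO, triplicate biological replicates.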

Test [9] is described as follows: CCTE_Simmons_CellTiterGLO_HEK293T: Viability Assessment in CCTE's Assays for Thyroperoxidase (TPO) Inhibition, Simmons Lab (AID 2283665).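 On AC50: cells exposed to compound for 24 h before readout; actives reduce ATP signal below DMSO vehicle meaning cytotoxicity.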 The method in brief: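 Cells were seeded overnight, then exposed to an eight-point series up to 87.5 uM final for 24 hours. CellTiter-Glo reagent was added and luminescence read after 20 min, giving ATP-based viability versus DMSO.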
(In general: Cellular ATP, detected with luciferase, serves as a proxy for viable cell number.)

Read-out in test [10]: alkyl and aryl transferase (GSTA2), GSTA2 (gene 2939)
Briefly: CLD_GSTA2_6hr: CellzDirect (CLD) Gene Expression Assay for alkyl and aryl transferase (GSTA2) at 6 hours (AID 2283666). The method in brief: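 GSTA2 transcript induction at 6 h, quantified by nuclease protection (qNPA) with chemiluminescent detection, in human liver primary hepatocytes exposed to several compound concentrations with 0.2% DMSO as baseline; phase-contrast morphology annotated apparent cytotoxicity.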

Read-out in test [11]: ABC Transporter (ABCB11), ABCB11 (gene 8647)
Put plainly: CLD_ABCB11_6hr: CellzDirect (CLD) Gene Expression Assay for ABC Transporter (ABCB11) at 6 hours (AID 2283675).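 Further: hits raise ABCB11 mRNA level so AC50 marks induction.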 The method in brief:
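Read-out was ABCB11 mRNA gain of signal by quantitative nuclease protection assay, relative to 0.2% DMSO vehicle, 6 h post-dose. Cells were primary human hepatocytes from two donors, treated across multiple concentrations; phase-contrast cytotoxicity noted yes/no.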

Read-out in test [12]: ABC Transporter (ABCB1), ABCB1 (gene 5243)
Put plainly: CLD_ABCB1_6hr: CellzDirect (CLD) Gene Expression Assay for ABC Transporter (ABCB1) at 6 hours (AID 2283659).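 Further: hits raise ABCB1 transcript above the DMSO vehicle baseline.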 The method, boiled down:
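ABCB1 transcript measured by quantitative nuclease protection assay, chemiluminescent read-out, 6 h after dosing human hepatocyte cultures (0.2% DMSO vehicle, daily redosing). Activity fitted as increase over DMSO baseline; cytotoxicity flagged by phase-contrast morphology.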

The nature of test [13]: Tanguay_ZF_120hpf_TR_legacy: (Legacy) Oregon State University Tanguay Lab 120 Hour Post-fertilization zebrafish Assay for Touch Response (AID 2283667). The method in brief:
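Readout is presence or absence of touch response in 120 hpf zebrafish larvae, assessed by brightfield observation after continuous static exposure at 28C. Final vehicle was 0.64% (vol/vol) DMSO.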

Test [14] can be described thus: CLD_ACTIN_6hr: CellzDirect (CLD) Gene Expression Assay for Baseline Control (Actin) at 6 hours (AID 2283676).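 Further: active means increased actin mRNA relative to DMSO vehicle.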 The method, boiled down: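 Baseline actin transcript level measured by qNPA (S1 nuclease protection, chemiluminescence) in human hepatocyte cultures 6 h after chemical exposure; 0.2% DMSO vehicle as reference, cytotoxicity noted from morphology.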
Read-out in test [15]: Cytochrome P450 2B6 (Homo sapiens) (UniProt P20813)
Briefly: CLD_CYP2B6_6hr: CellzDirect (CLD) Gene Expression Assay for xenobiotic metabolism (CYP2B6) at 6 hours (AID 2283677).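 Further: actives raise CYP2B6 transcript above DMSO baseline so AC50 marks an inducer.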 The method, boiled down: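 CYP2B6 transcript levels, read by chemiluminescent qNPA, were fitted for increase versus DMSO baseline; cultured human liver hepatocytes from two donor preparations were harvested 6 h after exposure to test chemicals at multiple concentrations.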

Read-out in test [16]: xenobiotic metabolism (CYP1A1), CYP1A1 (gene 1543)
Put plainly: CLD_CYP1A1_24hr: CellzDirect (CLD) Gene Expression Assay for xenobiotic metabolism (CYP1A1) at 24 hours (AID 2283673).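 Further: CYP1A1 mRNA level by quantitative nuclease protection with chemiluminescence.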 The method, boiled down:
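Transcript levels were read at 24 h by qNPA chemiluminescence in human liver primary cells. Cells got daily fresh dosing at multiple concentrations (vehicle 0.2% DMSO). Induction fitted upward against DMSO; phase-contrast cytotoxicity annotated.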

Read-out in test [17]: solute carrier (SLC10A1), SLC10A1 (gene 6554)
Briefly: LTEA_HepaRG_SLC10A1: Life Technologies and Expression Analysis (LTEA) Assay for solute carrier (SLC10A1) using HepaRG (AID 2283657; active means hit-call score of the fitted dose curve at least 0.9, where 1 is the maximum; inactive means score below 0.9). As to conditions: mRNA level, 48 h; actives raise or lower the signal. The method in brief: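 Cryopreserved HepaRG cells are thawed, plated and cultured 48 h; medium is then switched to serum-free induction medium and chemicals added (8 points, max 100 uM, 0.5% DMSO). After 48 h, RNA is isolated and SLC10A1 quantified by qRT-PCR.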

Read-out in test [18]: matrix metalloproteinase-1 (MMP1), MMP1 (gene 4312)
Briefly: LTEA_HepaRG_MMP1: Life Technologies and Expression Analysis (LTEA) Assay for matrix metalloproteinase-1 (MMP1) using HepaRG (AID 2283658; active means hit-call score of the fitted dose curve at least 0.9, where 1 is the maximum; inactive means score below 0.9). As to conditions: mRNA level, 48 h; actives raise or lower the signal. The method, boiled down:
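HepaRG, ~100,000 cells/well, 48 h pre-culture; serum-free induction medium; test chemical 8 conc (max 100 uM, half-log), duplicate, 48 h; 0.5% DMSO; qRT-PCR MMP1, housekeeping-normalized; gain/loss fit vs DMSO.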

Read-out in test [19]: Cytochrome P450 (CYP24A1_1), CYP24A1 (gene 1591)
Put plainly: LTEA_HepaRG_CYP24A1_1: Life Technologies and Expression Analysis (LTEA) Assay for Cytochrome P450 (CYP24A1_1) using HepaRG (AID 2283671; active means hit-call score of the fitted dose curve at least 0.9, where 1 is the maximum; inactive means score below 0.9). Particulars: mRNA level, 48 h; actives raise or lower the signal. The method in brief:
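Cultures of human HepaRG were treated in duplicate for 48 h (0.5% DMSO vehicle, highest dose 100 uM). CYP24A1 mRNA by qRT-PCR, normalized to ACTB, GAPDH, POLR2A.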

Structures are written as SMILES. Inconclusive results are not listed. Activity calls are given as the source filed them. How the source made its calls, unless noted: active means hit-call score of the fitted dose curve at least 0.9, where 1 is the maximum; inconclusive means response in the unintended direction; inactive means score below 0.9.

Broad substrate specificity ATP-binding cassette transporter ABCG2 (Homo sapiens), sequence (Q9UNQ0 whole entry, looked up): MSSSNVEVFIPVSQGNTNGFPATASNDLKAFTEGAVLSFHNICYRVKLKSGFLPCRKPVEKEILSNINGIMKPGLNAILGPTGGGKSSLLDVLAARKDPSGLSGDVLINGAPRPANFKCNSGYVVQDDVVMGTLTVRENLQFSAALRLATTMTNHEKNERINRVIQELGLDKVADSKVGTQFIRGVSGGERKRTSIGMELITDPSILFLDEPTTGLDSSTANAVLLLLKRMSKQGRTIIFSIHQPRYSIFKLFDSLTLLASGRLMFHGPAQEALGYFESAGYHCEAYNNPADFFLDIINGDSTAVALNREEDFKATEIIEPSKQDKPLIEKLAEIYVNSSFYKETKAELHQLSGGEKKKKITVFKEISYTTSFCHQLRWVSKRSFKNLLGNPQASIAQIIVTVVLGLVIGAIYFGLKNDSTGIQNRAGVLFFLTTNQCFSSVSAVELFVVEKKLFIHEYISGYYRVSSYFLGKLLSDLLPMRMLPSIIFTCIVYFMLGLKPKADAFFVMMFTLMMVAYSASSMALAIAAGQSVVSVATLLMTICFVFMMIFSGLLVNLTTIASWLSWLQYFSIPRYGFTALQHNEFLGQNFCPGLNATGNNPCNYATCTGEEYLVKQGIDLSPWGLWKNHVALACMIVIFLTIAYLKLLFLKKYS

On to `CSc1nnc(C(C)(C)C)c(=O)n1N`, for which the compound was classed as inactive in test [1], in [2], in [3], in test [4], in [5] and in [6]. For the same compound, the compound was called inactive in test [7].
The term AC50 denotes the concentration at which the activity in the assay is half-maximal. Regarding `N#CSCSC#N`, the outcome in [1], in test [2], in test [10], in test [4], in test [5] and in test [6] was inactive. In addition, the outcome in test [7] and in test [11] was inactive. The AC50 was 2.75 µM (active) in test [8] and 9.47 µM (active) in [9].
For `CCc1cccc(C)c1N(C(=O)CCl)C(C)COC` (stereo not given), the call in test [1], in [12], in [2], in test [10], in [13] and in test [5] was inactive. The compound was classed as inactive in [6], in test [7] and in [14]. Moreover, in [15], the AC50 was 0.596 µM (active).
As to `COP(=O)(OC)OC(Br)C(Cl)(Cl)Br` (stereo not given), the compound was called inactive in test [1], in [12], in test [2], in test [10], in test [13] and in [4]. In addition, the result in test [5], in test [6], in test [7] and in test [11] was inactive.
Regarding `CCCOCC(=Nc1ccc(Cl)cc1C(F)(F)F)n1ccnc1`, the outcome in [1], in test [2], in test [8], in test [10], in [13] and in [4] was inactive. Also, the outcome in test [5], in test [7] and in [11] was inactive. In addition, the AC50 was 21.3 µM (active) in [9], 2.36 µM (active) in test [16] and 1.15 µM (active) in test [15].
On to `CCOC(=O)CC(SP(=O)(OC)OC)C(=O)OCC` (stereo not given), for which the outcome in test [1], in test [18], in test [3], in test [9], in test [13] and in [19] was inactive. Also, the result in [7] and in [11] was inactive. In addition, the AC50 in test [17] was 10.1 µM (active); in test [8] it was 29.2 µM (active).
`C#CC(C)(C)NC(=O)c1cc(Cl)cc(Cl)c1`: the call in [1], in test [2], in test [3], in test [13], in test [5] and in test [7] was inactive. In test [15], the AC50 was 4.15 µM (active).
For `CCC(=NOC/C=C/Cl)C1=C(O)CC(C2CCOCC2)CC1=O` (stereo not given), the outcome in test [1], in test [2], in test [8], in [9], in [10] and in test [4] was inactive. For the same compound, the outcome in test [5], in test [6] and in test [7] was inactive.

Values taken from PubChem BioAssay (EPA / NIEHS).
